# Assay outcomes: PubChem, several laboratories
# LMP1 NFkB inh: Epstein-Barr LMP1 NF-kappaB reporter inhibition | LMP1-induced NF-kappaB luciferase reporter cells, luminescence | inhibition, % at 12.5 µM | 0.69% of 350,000 active | AID 504558; in the data active means inhibition above about 41%; inconclusive means no clear call, values can overlap the other calls;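 further: 0% = neutral control wells and 100% = reference inhibitor control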
# TROY NFkB inh: blocks TROY-dependent signaling in reporter cells; 0.98% of 360,000 active; inhibition, % at 10 µM; Q293 LMP1-TROYcd NF-kB luciferase reporter, 4 h; AID 1347056;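 active means compounds whose plate-normalised and pattern-corrected inhibition of the luciferase reporter signal at the single screening dose is 50% or more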
# Peg3 promoter: reduces Peg3 promoter-driven luciferase expression in HeLa. HeLa PEG-Prom luciferase reporter, luminescence, overnight. inhibition, % at 20 µM. 1.7% of 360,000 active. AID 588405;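 active means inhibition of at least 50% at 20 µM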
# Shn3 3UTR inh: Schnurri-3 reporter inhibition in Clone20 osteoblasts; Clone20 osteoblast Shn3 3'UTR firefly luciferase, 24 h; inhibition, % at 12.5 µM; 0.52% of 360,000 active; AID 588674;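 active means mean inhibition of at least 75% with every replicate also reaching 75%; inconclusive means mean inhibition at least 75% but some replicate below; inactive means mean inhibition below 75%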;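 further: 0% = median of neutral control wells and 100% = pilot-screen positive control compound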
# MITF TRPM1 inh: MITF TRPM1 promoter inhibition in SK-MEL-5 cells | 0.83% of 330,000 active | inhibition, % at 12.5 µM | SK-MEL-5 TRPM1 promoter luciferase, 24 h;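 active means mean inhibition across replicates of 60% or more, whatever share of single replicates reaches that level; inconclusive means some that reach 60%, reason not given; inactive means mean inhibition across replicates below 60%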
# TWEAK Fn14 block: blocks TWEAK-Fn14 interaction in a reporter cell assay | AID 1159606 | TWEAK-stimulated Fn14 reporter cells, luciferase luminescence, 8 h | 2% of 360,000 active | inhibition, % at 10 µM; in the data active means inhibition above about 50%
# * = called active by the depositor; ? = inconclusive; nt = not tested or not shown. In the library only some 4.1% were active in any assay of this set; here they are far more common.
SMILES,LMP1 NFkB inh,TROY NFkB inh,Peg3 promoter,Shn3 3UTR inh,MITF TRPM1 inh,TWEAK Fn14 block
CC(=O)Nc1ccc(S(=O)(=O)N2CCN(c3ccc([N+](=O)[O-])cc3)CC2)cc1,7,25,10,34,8,12
CCOC(=O)c1sc2nc(NC(=O)C(C)(C)C)sc2c1C,-55,68*,-246,2,-65,65*
O=C(OCC(=O)C12CC3CC(CC(C3)C1)C2)c1cccnc1Cl,4,-30,2,-4,3,-24
O=[N+]([O-])c1ccc2ncnc(N3CCN(Cc4ccc5c(c4)OCO5)CC3)c2c1,42*,46,12,85,5,78*
COC(=O)c1ccc(NC(=O)c2cccc(N3C(=O)CCC3=O)c2)cc1,5,-11,4,-3,-11,5
O=C(Nc1nnc([C@H]2C[C@H](O)[C@@H](CO)O2)s1)Nc1cccc(Cl)c1Cl,nt,-63,-37,6,nt,-35
C[N+](=O)C1C(=O)Nc2ccccc21 (stereo not drawn),nt,-7,nt,nt,nt,16
COc1ccc(-c2csc(NC(=O)c3c(C)noc3C)n2)cc1F,15,77*,-35,-19,-23,20
CN=c1scc(-c2ccco2)n1/N=C/c1ccc(O)c(O)c1,-55,3,-136,90*,2,3
O=C(Nc1ccc([N+](=O)[O-])cc1)Nc1ccc(N2CCOCC2)c2nonc12,20,69*,62*,23,-5,6
COc1ccc(-n2nc3c(N4CCC(C(=O)NCc5cccc(C)c5)CC4)nnc(C)c3c2C)cc1,-4,12,99*,-23,95*,-6
CCN(CC)S(=O)(=O)c1cccc(C(=O)/C=C2/N(C)c3ccccc3C2(C)C)c1,6,33,24,64,7,61*
CN(C)CCNc1ncnc2c1sc1nc(-c3ccccc3)c3c(c12)CCCC3,-9,39,111*,-26,9,2
COc1ccc(S(=O)(=O)N(Cc2ccccc2)c2ccccc2C(=O)N2CCOCC2)cc1,-17,5,10,-7,7,94*
Cc1n[nH]c(=O)c2c(NC(=O)CSc3nnc(C4CC4)n3C)oc(C)c12,-3,-2,10,-2,13,8
O=c1[nH]c(=O)c2cc([N+](=O)[O-])cc([N+](=O)[O-])c2[nH]1,24,68*,20,7,2,7
Cc1ccnc(NC(=O)c2cccc(NC(=O)c3ccc(Cl)cc3)c2)c1,-2,-20,-36,0,5,-7
CC(=O)Nc1cccc(NC(=O)CSc2nc(C)c(C)c(C)c2C#N)c1,17,22,-7,24,38,37
Oc1c(N=NC(=S)Nc2ccccc2F)c2ccccc2n1Cc1ccc(Cl)cc1,39,22,16,50,16,6
CC1=NOC(=O)/C1=C\c1ccc(-c2ccc(Br)cc2C(=O)O)o1,-4,-15,-1,-38,-7,-2
Oc1c(C(c2ccccc2Cl)N2CCCC2)ccc2cccnc12 (stereo not drawn),39,-36,26,87*,75*,-55
CCCCCCCCCS(=O)(=O)N/N=C/c1cccc([N+](=O)[O-])c1,-4,51*,10,2,6,18
CCN(CC)S(=O)(=O)c1ccc(C(=O)Nc2cc(C)cc(C)c2)cc1,-1,-29,1,nt,13,9
CC(C)CCNC(=O)C(c1ccc(O)cc1)N(Cc1cccs1)C(=O)C1COc2ccccc2O1 (stereo not drawn),5,28,51*,-1,-5,55*
Cn1cnc([N+](=O)[O-])c1Cl,-7,-3,-17,-28,0,-6
SMILES,LMP1 NFkB inh,TROY NFkB inh,Peg3 promoter,Shn3 3UTR inh,MITF TRPM1 inh,TWEAK Fn14 block
Cc1nc2ccccc2n1Cc1ccc(Cl)cc1,2,-4,1,88*,16,16
COc1ccc(N(CC(=O)Nc2ccc3c(c2)OCCO3)S(C)(=O)=O)c(OC)c1,8,45,-56,24,2,62*
COc1ccc(Cl)cc1/C=C1/C(=O)ON=C1C,1,-15,25,-19,-1,14
CN(C)CCCN(C(=O)c1cc2cc([N+](=O)[O-])ccc2s1)c1nc2cc3c(cc2s1)OCCO3,-81,64*,101*,66,87*,-334
CCOC(=O)C1=C(Nc2ccc(OC)cc2)C(N)=NC1=N,-2,-29,-410,-107,nt,14
CC1CCN(Cc2c(C(=O)N/N=C/c3ccccc3O)nnn2-c2nonc2N)CC1,32,-9,66*,80,30,-17
CCOC(=O)c1nc(NCc2ccccc2F)c2ccccc2n1,77*,-9,17,20,-2,5
Cc1nn(C)cc1C(=O)Nc1ccc2c(c1)OCCO2,13,41,-55,-26,-40,66*
Cc1cccc(N2CCN(C(=O)CCC(=O)N3CC(C)Oc4ccccc43)CC2)c1C (stereo not drawn),30,28,-7,18,nt,21
CCc1nc2ccc(C(=O)N3CCN(c4ccc([N+](=O)[O-])cc4)CC3)cc2nc1CC,2,24,16,19,16,3
N#CC(C#N)=NNc1ccc2cn[nH]c2c1,nt,62*,23,-23,nt,92*
Cc1ccc(NC2=C/C(=N/S(=O)(=O)c3cccs3)c3ccccc3C2=O)cc1,80*,60*,-88,97*,105*,94*
O=C(/C=C/Nc1ccc(S(=O)(=O)Nc2ncccn2)cc1)c1cccs1,-6,42,5,8,10,60*
O=C(Nc1cccc(S(=O)(=O)N2CCOCC2)c1)C1CCN(S(=O)(=O)c2ccccc2)CC1,2,12,19,7,-10,3
Cc1cccc(C(=O)Nc2nc(C)c(C(=O)Nc3ccc4c(c3)CCC4)s2)c1,20,8,-42,-73,12,52*
C=CCN=C1NN=C(c2ccc3c(c2)OCCO3)CS1,47*,69*,2,-10,69*,67*
N#Cc1c(-c2ccc(Cl)cc2)n(O)c2ccccc12,2,50,-14,25,3,64*
CCCCCCCCCCCC1=C(O)C(=O)C=C(O)C1=O,-4,10,33,16,2,4
CN(C(=O)COC(=O)C1=COCCO1)c1c(N)n(Cc2ccccc2)c(=O)[nH]c1=O,0,1,-1,-14,-7,13
COc1ccccc1C(=O)NC(=S)Nc1cccnc1Cl,28,78*,-91,-19,-38,95*
CC[C@H](C)[C@@H](C(=O)NCCCCCCCCCCC(=O)N1CCN(C(=O)OC(C)(C)C)CC1)n1cc(CCCCCNC(=O)OC(C)(C)C)nn1,19,45,28,89*,65*,96*
O=C(Nc1ccccc1Cc1ccccc1)c1ccccc1NS(=O)(=O)c1ccc(Cl)s1,2,68*,35,83,-14,58*
CCc1ccc(C(=O)NNC(=O)CCC2CCCCC2)cc1,-6,-9,-25,-10,-3,-11
NC(c1csc(NC(=O)Nc2ccccc2)n1)C1CCCCC1 (stereo not drawn),nt,-13,48,-20,nt,-2
